Inconclusive results are not listed. Calls of active or inactive are those of the source. The call rests on the fitted dose curve.
Assay: Confirmation Concentration-Response Assay for Identification of Small Molecule Agonists of Stat Signaling Pathway
Conditions: SIE-bla cells, IL-6 STAT beta-lactamase reporter, 5 h
Text: NIH Molecular Libraries Screening Centers Network [MLSCN] NIH Chemical Genomics Center [NCGC] MLSCN Grant: None NCGC Assay Overview: This assay is a retest of actives identified from the Stat signaling pathway assay (PubChem AID 446). The Stat assay is cell-based and measures Interleukin 6 (IL-6) mediated modulation of a beta-lactamase reporter gene controlled by a STAT inducible element (SIE-bla cells, Invitrogen). IL-6 is a cytokine that signals via the JAK/STAT pathway and is implicated in cancer and inflammation. SIE-bla cells are induced by IL-6 at 40 pM EC50 and inhibited by the pan JAK inhibitor, 2-(1,1-Dimethylethyl)-9-fluoro-3,6-dihydro-7H-benz[h]-imidaz[4,5-f]isoquinolin-7-one, at approximately 10 nM IC50. Plated cells were incubated overnight and on the following day, stimulated with 40 pM IL-6 for 5 hrs. The assay was stimulated with an EC50 of IL-6 to retest activators of STAT signaling.
NCGC Assay Protocol Summary: Cells were trypsinized, washed in assay medium (AM, OPTI MEM with 0.5% fetal bovine serum, 0.1 mM nonessential amino acids, 1 mM sodium pyruvate, 10mM HEPES pH 7.3, 100U/ml penicillin, and 100 ug/ml streptomycin) and suspended at […] in AM. Approximately 2500 cells in 5 uL/well was dispensed into 1536-well plates and the cells were incubated overnight at 37 C. 23 nL of compound were delivered by a pin tool and 1 uL of IL-6 (40 pM final concentration in AM) was added. After plates were incubated at 37 C for 5 hrs, 1uL of detector mix (LiveBLAzerTM, Invitrogen) was added, the plates incubated at room temperature for 2.5 hrs, and fluorescence intensity at 460 and 530 nm emissions was measured at 405 nm excitation by an Envision (Perkin Elmer).

Potency, active:
Cc1cc(=O)oc2c(CN3CCCCC3)c(O)c(Cl)cc12 10 µM, Cc1ccc(CNC(=O)c2cc3c(=O)n4ccccc4nc3n(CC3CCCO3)c2=N)cc1 (stereo unspecified) 10 µM, COc1cccc2c1C(=O)c1c(O)c3c(c(O)c1C2=O)C[C@@](O)(C(=O)CO)C[C@@H]3O[C@H]1C[C@H](N)[C@H](O)[C@H](C)O1 3.98 µM, CCN(CC)CCN1C(=O)c2cccc3cc(N)cc(c23)C1=O 15.8 µM, CN(C)c1ccc(-c2nn3c(-c4ccc(Cl)cc4)nnc3s2)cc1 3.16 µM, Nc1ncnc2c1ncn2[C@@H]1O[C@H](COP(=O)(O)O)[C@@H](O)[C@@H]1O 25.1 µM, CCOC(=O)c1cc2c(=O)n3cccc(C)c3nc2n(C)c1=N 3.98 µM, CC1CCN(c2oc(-c3ccccc3Cl)nc2C#N)CC1 6.31 µM, CCN(CC)CCC[C@H](C)Nc1c2ccc(Cl)cc2nc2ccc(OC)cc12 12.6 µM, Cc1ccc(S(=O)(=O)N2CCN(c3nc(C(C)C)c4c(c3C#N)CC(C)(C)OC4)CC2)cc1 10 µM, CCNC(=O)c1cc2c(=O)n3cccc(C)c3nc2n(CCc2ccccc2)c1=N 12.6 µM
